Measurements taken from the supplement of paper PMC13380429.

Tests used:
[1] = test system: Vero E6 infected with SARS-CoV-2; assay: morphology score (similarity to uninfected cells); higher = more like uninfected cells; details: 24 h
[2] = test system: Vero E6 infected with SARS-CoV-2; assay: SARS-CoV-2 infection rate relative to infected DMSO; higher = more infection, active = 60 or less; details: 24 h

Structure (SMILES)	morphology score [1]	SARS-CoV-2 infection rate [2]
OCCC#Cc1nc(-c2ccc(F)cc2)c(-c2ccncc2)n1CCCc1ccccc1 (10 µM)	0.0292	101% (inactive)
CC1(C)O[C@H]2CC(=O)OC[C@]23[C@H]2CC[C@@]4(C)[C@H](c5ccoc5)OC(=O)[C@H]5O[C@]54[C@]2(C)C(=O)C[C@@H]13 [limonin] (10 µM)	0.289	103% (inactive)
O=C(Nc1ncc(SCCN2CCCC2)s1)[C@]1(c2ccc(S(=O)(=O)C3CC3)cc2)C[C@H]1C1CCCCC1 (10 µM)	0.767	17% (active)
CCN(CC)CC(=O)Nc1c(C)cccc1C [lidocaine] (10 µM)	0.0603	100% (inactive)
C[C@@H](c1nc(-c2ccc(C#N)cc2)cs1)[C@](O)(Cn1cncn1)c1cc(F)ccc1F [isavuconazole] (10 µM)	-0.116	113% (inactive)
N[C@@H]1CCCCN(c2c(F)cc3c(=O)c(C(=O)O)cn(C4CC4)c3c2Cl)C1 [besifloxacin] (10 µM)	0.165	110% (inactive)
Cc1cc(-c2ccc(CC(=O)Nc3ccc(-c4cccnc4)cc3)cc2)ccn1 (10 µM)	0.392	75.5% (inactive)
CC(=O)Oc1ccccc1C(=O)Oc1ccccc1C(=O)O [acetylsalicylsalicylic-acid] (10 µM)	0.0259	103% (inactive)
CCOc1ccc(S(=O)(=O)O)c2cccnc12 [actinoquinol] (10 µM)	0.0631	112% (inactive)
C[C@]12CC[C@H](O)CC1=CC[C@@H]1[C@@H]2CC[C@]2(C)C(n3cnc4ccccc43)=CC[C@@H]12 [galeterone] (0.833333 µM)	-0.052	113% (inactive)
Nc1nc(Nc2ccc(S(N)(=O)=O)cc2)nn1C(=O)c1c(F)cccc1F (0.833333 µM)	-0.114	120% (inactive)
CCC(CC)(NC(=O)C(C)C)C(=O)N[C@@H](CCCNC(=N)N)C(=O)NC1(C(=O)NC(c2ccc(F)cc2)c2ccc(F)cc2)CCCC1 (10 µM)	-0.044	116% (inactive)
O=C(c1cccc(Br)c1)N1CCC(N2CCCC2)CC1 (10 µM)	-0.00696	106% (inactive)
